High-throughput results from PubChem.
This is one part of a sample in which hits are shown more often than they occur.
Pf Dd2 growth = qHTS Primary assay for Inhibitors of Plasmodium falciparum Dd2 growth in vitro; P. falciparum Dd2 growth, SYBR Green, 72 h; Potency, µM (titrated, usually from 28.9 µM), inactives show at the highest dose activity, negative = inhibition, usual class: inhibitors; 120,000 tested, 4.3% active; AID 1347417, 2020; active = well fitted inhibition curve with a large enough effect;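 note: plate controls were DMSO vehicle for no effect and reference drug for full effect; nearly all actives have a fitted effect of over 65% in size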
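Readout: SYBR Green fluorescence, 485 nm excitation, 535 nm emission, after ~16 h lysis at 37C. Before that, Dd2-infected red cells (2.5% hematocrit) grew 72 h with compound, 29 uM top final concentration.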
* hit, by the source's call; [ ] = remark or other dose. Potency is the fitted concentration of half-maximal effect.

For COc1ccc(-c2cc3c(nc2OC)nc(CC2CC2)n3C)cc1 the results were Pf Dd2 growth -9.8%[44.1 µM].
Cc1ccc(NC(=O)Cn2c(SCc3cccc(F)c3)nc3ccncc32)c(C)c1 was read as Pf Dd2 growth inactive.
CN1CCN(c2ccc3ncc(Nc4ccc5c(c4)OCCO5)n3n2)CC1 was read as Pf Dd2 growth 7.94µM*.
Screening CCc1nnc2ccc(N3CCN(C)CC3)nn12 returned Pf Dd2 growth -1.0%.
O=C(NCCc1ccccc1)c1ccc2c(c1)N(Cc1c(F)cccc1Cl)C(=O)CS2 was read as Pf Dd2 growth inactive.
`COc1ccc(-n2nc(C3CCN(Cc4cccnc4)CC3)[nH]c2=O)cc1` gave Pf Dd2 growth -13.4%.
`COC1CCOC2(CCN(S(=O)(=O)c3ccccc3)CC2)C1` (stereo not drawn) gave Pf Dd2 growth 24.1%.
For O=c1c2c(nc3cc[nH]n13)CCN(S(=O)(=O)c1ccccc1Cl)C2 the results were Pf Dd2 growth inactive[5.79 µM].
`COc1ccc(C2C=C(c3ccccc3)Nc3nc(NC(=O)/C=C/c4ccccc4OC)nn32)cc1` (stereo not drawn) gave Pf Dd2 growth 10µM*.
O=C1COCC2(CN1Cc1cccc(OC(F)(F)F)c1)CN(C(=O)c1cn[nH]c1)C2 was read as Pf Dd2 growth 4.9%[44.1 µM].
Screening Cc1cc(Cl)ccc1OCCN1CCN(C(=O)[C@H]2CCC[C@H](O)C2)CC1 returned Pf Dd2 growth -20.1%.
Screening O=C(Cc1ccc(Cl)cc1)N1CCC(n2cc(-c3nc(-c4ccccc4)no3)nn2)C1 (stereo not drawn) returned Pf Dd2 growth -16.5%.
Screening COc1ccc(O)c(CN2CCCC(Nc3ccc(F)cc3)C2)c1 (stereo not drawn) returned Pf Dd2 growth 2.82µM*.
Screening O=C1COc2ccc(-c3ccncc3)nc2CN1Cc1ccc(C(F)(F)F)cc1 returned Pf Dd2 growth -33.0%[44.1 µM].
For CCCn1ccc2oc(C)c(C(=O)NCc3ccccc3)c2c1=O the results were Pf Dd2 growth -8.7%.
COc1ccc(-c2nc3c(c(SC)n2)Cc2c(CO)cnc(C)c2O3)cc1 was read as Pf Dd2 growth -8.7%.
For Cc1ccc(NC(=O)C2CCN(S(=O)(=O)c3cccs3)CC2)cc1 the results were Pf Dd2 growth -19.8%.
Screening O=C(C1CCC1)N1CCC(c2noc(-c3cccnc3)n2)C1 (stereo not drawn) returned Pf Dd2 growth inactive[5.79 µM].
Screening CCOC(=O)c1cnc2ccc(OCC)cc2c1Nc1cc(Cl)c(OC)cc1OC returned Pf Dd2 growth 49.4%.
Screening CCc1ccc(OCCCn2c(-c3ccc(Cl)cc3)nc3ccccc3c2=O)cc1 returned Pf Dd2 growth 27.2%.
For CC(=O)Nc1ccc(CN2CCC(c3nc4ccc(C)cc4c(=O)[nH]3)CC2)cc1 the results were Pf Dd2 growth -10.9%.
O=C(NCC1CC1)c1cccc(OC2CN(C3CCOCC3)C2)c1 was read as Pf Dd2 growth inactive.
Cc1cnc(C(=O)NC2C[C@H]3CC[C@@H](C2)N3C(=O)Cc2ccc(F)cc2)cn1 (stereo partly drawn) was read as Pf Dd2 growth -5.0%.
Cc1ccc(NC(=O)Cn2c(=O)n(-c3ccc(F)cc3)c(=O)c3c2cc(C)n3C)c(C)c1 was read as Pf Dd2 growth inactive.
`CCc1nc2ccc(C(=O)NCCc3ccc(OC)c(OC)c3)cc2nc1CC` gave Pf Dd2 growth 8.4%.
Screening CCCCN(CC)CCCNC(=O)c1cn(C)c(=O)c2c1c1ccccc1n2C returned Pf Dd2 growth inactive.
CO[C@H]1[C@H](NC(=O)Cc2ccccc2)c2ccccc2C12CCN(C(=O)COc1ccccc1)CC2 was read as Pf Dd2 growth -7.8%.
`Cc1ccc(Nc2nc(C(N)=O)c(NC(=O)c3ccccc3Br)s2)cc1` gave Pf Dd2 growth 10µM*.
Screening CC(C)(C)c1ccnc(N[C@H]2CO[C@H]3[C@@H]2OC[C@@H]3NC(=O)CCCC(=O)O)n1 returned Pf Dd2 growth -11.0%[44.1 µM].
Screening CCN(Cc1ccccc1)Cc1c(O)ccc2oc(C)c(C(=O)Nc3ccccc3C)c12 returned Pf Dd2 growth 1.12µM*.
For COc1ccc(-c2nc(C3CC3)nc3c2CCN(Cc2cc(C)on2)CC3)cc1 the results were Pf Dd2 growth 2.51µM*.
For N#Cc1ccc(C(=O)N2CCCOCCNC(=O)CC2)cc1 the results were Pf Dd2 growth -15.0%.
Screening COCCNC(=O)[C@@H]1C[C@H](Oc2ccccc2)CN1C(=O)Cc1cccc(F)c1 returned Pf Dd2 growth -0.7%.
Screening CCOc1cc(C(=O)Nc2ccc3nc(Nc4cccc(Cl)c4)cc(C)c3c2)cc(OCC)c1OCC returned Pf Dd2 growth 2µM*.
For C#CCN(Cc1ccco1)Cc1nc(-c2ccc(C(F)(F)F)cc2)oc1C the results were Pf Dd2 growth -0.4%.
COc1cccc(N2C(=O)NC(=NC3CCCC3)C23CCN(Cc2ccc(F)cc2)C3)c1 (stereo not drawn) was read as Pf Dd2 growth 12.6µM*.
